E coli growth-1 – E. coli V3065 growth inhibition, primary screen, counter-screen for AddAB inhibitor project, absorbance, OD600; 18 h; inhibition, % at 11.9 µM; hit rate 0.27% among 330,000;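 active = inhibition above the campaign's mean inhibition across all tested compounds plus 3 SD, cut at about 9.9% in these data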;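 note: uninfected addAB+ strain grown without phage in ampicillin broth; 0% = DMSO wells and 100% = ciprofloxacin 0.95 µg/ml wells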
phage Ecoli inh – growth loss of phage-infected E. coli, primary screen, RecBCD inhibitor project, absorbance, with phage, HTS | inhibition, % at 11.9 µM | hit rate 0.26% among 360,000; in the data active = inhibition above about 11%
AddAB inh – growth inhibition of E. coli expressing H. pylori AddAB, primary screen, AddAB inhibitor project, absorbance | inhibition, % at 11.9 µM | hit rate 0.29% among 330,000 | AID 435030, 2010; in the data active = inhibition above about 12%;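 note: 0% = vehicle wells of infected cells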
Tat transport – E. coli Tat export inhibitors, primary screen, MC4100, TorA-mCherry reporter, fluorescence, single point. inhibition, % at 10 µM. hit rate 0.036% among 340,000;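 active = mean replicate inhibition at least 50% and at least half of replicates individually reaching 50%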;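 note: exported cargo escapes ClpAP degradation while cytoplasmic cargo is degraded and loses fluorescence; 0% = median of neutral control wells and 100% = median of NaSCN control wells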
E coli growth-2 – E. coli growth inhibition, primary screen, OD600. AID 1053175, 2014. Escherichia coli growth, 23 h; active compounds read low. hit rate 0.21% among 330,000. OD600 absorbance (concentration not given with the values);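 active = OD600 absorbance below the run mean of sample wells minus 3.6 SD, in any replicate, cut at about 0.56 in these data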
Numbers without * were called inactive; ! = repeats disagree. Compounds with a hit are over-represented: about 0.51% of the library has one in this group of screens.

`CCOc1ccc(NC(C)C(=O)NN=Cc2cccs2)cc1` (stereo not given) gave E coli growth-2 0.68.
Screening CCCC(CN1CCCC1CN1C(N)=NCC1Cc1ccccc1)N1CC(Cc2ccccc2)N(CCCC2CCCC2)C1=N (stereo not given) returned E coli growth-2 0.34*.
`S=C1SCN(Cc2ccccn2)CN1Cc1ccco1` gave E coli growth-1 0, phage Ecoli inh 0, AddAB inh 1, Tat transport -6 and E coli growth-2 0.52*.
COC1C=CO[C@@]2(C)Oc3c(C)c(O)c4c(O)c(c(C=NN5CCN(C6CCCC6)CC5)c(O)c4c3C2=O)NC(=O)C(C)=CC=CC(C)C(O)C(C)C(O)C(C)C(OC(C)=O)C1C (stereo not given in full) was read as E coli growth-2 0.07*.
CN(C)N=Cc1ccc(P(c2ccc(C=NN(C)C)o2)c2ccc(C=NN(C)C)o2)o1 was read as E coli growth-2 0.69.
Screening Cc1ccc2nc(-c3ccccc3O)c(Nc3ccc4c(c3)OCCO4)n2c1 returned E coli growth-1 2, phage Ecoli inh 5, AddAB inh 2, Tat transport 14 and E coli growth-2 0.7.
CCn1cc(C(=O)OCC(=O)Nc2c(C)cccc2C)c(=O)c2ccc(C)nc21 was read as E coli growth-1 4, phage Ecoli inh 4, AddAB inh 3, Tat transport -1 and E coli growth-2 0.49*.
Screening CCOC1OC(C(=O)N2CCCCCCC2)=CC(C)C1CCCO (stereo not given) returned E coli growth-2 0.59.
For COc1ccccc1C=NNC(=O)CC(=O)NC1CCCCC1 the results were E coli growth-2 0.68.
Screening COc1cccc(C2Oc3ccc(OC)cc3C(=O)C2OC(=O)Nc2cc(OC)c(OC)c(OC)c2)c1 (stereo not given) returned E coli growth-2 0.7.
For N=c1n(Cc2ccccc2)c2ccccc2n1CC(O)COc1ccc(Cl)cc1Cl (stereo not given) the results were phage Ecoli inh 5, Tat transport 3 and E coli growth-2 0.5*.
CC(C)(C)c1nnc(NN=Cc2ccccc2O)n(N)c1=O was read as E coli growth-2 0.62.
For CCn1cc(S(=O)(=O)c2ccc(C)cc2)c(=O)c2cc(F)c(N3CCN(C)CC3)cc21 the results were E coli growth-1 -1, phage Ecoli inh 1, AddAB inh -2, Tat transport 5 and E coli growth-2 0.69.
`O=C1C(=Cc2ccco2)Oc2c1ccc(O)c2CN1CCCCC1` gave E coli growth-2 0.66.
Screening O=C(C=Cc1cccc([N+](=O)[O-])c1)n1cnc2ccccc21 returned E coli growth-2 0.71.
`NC(N)=NN=Cc1ccc(OCc2ccccc2Cl)cc1` gave E coli growth-2 0.044*.
O=C(CSc1ccc(-c2ccccn2)nn1)c1ccc(F)cc1 was read as E coli growth-1 11*, phage Ecoli inh 4, AddAB inh 8, Tat transport 0 and E coli growth-2 0.7.
Screening NC(N)=N/N=C/c1c(Cl)cccc1Cl returned E coli growth-1 12*!, phage Ecoli inh 7, AddAB inh 6 and Tat transport 3.
`O=c1[nH]c(=O)n(C2OC(CO)C(O)C(O)C2O)cc1F` (stereo not given) gave phage Ecoli inh 4.
Screening Fc1ccc(NC(=S)Nc2ccc(Cl)cc2)cc1 returned E coli growth-1 -1, phage Ecoli inh 6, AddAB inh 1, Tat transport 7 and E coli growth-2 0.52*.
`COC(=O)c1ccc(C=NNC(=O)C(=O)NCC2CCCO2)cc1` (stereo not given) gave E coli growth-2 0.67.
`O=Nc1c(O)c2ccccc2c2ccccc12` gave E coli growth-1 6, phage Ecoli inh 11*, AddAB inh 10, Tat transport -9 and E coli growth-2 0.53.
For On1c(-c2ccccc2)nc2ccccc21 the results were E coli growth-1 6, phage Ecoli inh 3, AddAB inh 6, Tat transport 0 and E coli growth-2 0.63.
